The source of these data is publication PMC10163288.

First the molecules themselves.
B1: il2ra_site2_2erj_normal_mot_HHH_b2_01353_af2_000000049_0001_23_39_H_._HHH_b1_04436_af2_0001_0000200013_0000001_0 (protein)
chain: SSSSDEIEELLEKAKELLEKGNPEEAEEVLRRASVAAFENRDHEAFAEIAELLRIVAELEASSSS
B2: il2ra_site1_1z92_sap_28_mot_HHH_b1_00661_af2_000000033_0001_38_50_H_._HHH_b2_00267_af2_0001_0000300009_0000001_0_0001_af2pred_0001_af2pred_1 (protein)
chain: PEELAEQAEELLKNGNPEEAEKVLRELAKELGNEEVFERDLEHAERNLGNPEQALLSLIKALSFV
B3: il2ra_site1_1z92_sap_12_mot_HHH_b2_04974_000000012_0001_1_17_H_._HHH_b1_06150_af2_0001_0000300041_0000001_0_0001_af2pred_dldesign_0_af2pred (protein)
chain: SSSSSSPYQRARDLILEINKARQAGDTEKFDELLAELEKLAKELESNTLLRFIEHARKELSSSSS
B4: il2ra_site2_2erj_normal_mot_HHH_b2_06912_000000039_0001_38_52_H_._HHH_b2_01292_0001_0000100004_0000001_0 (protein)
chain: SSSSSDKEESEKLAEEAHELILRNPERVEEIVEEFRRELEELNDPIAVRYLELVRRDVNSSSSSS
B5: il2ra_site2_3nfp_sap_24_mot_HHH_b1_03818_000000217_0001_1_20_H_._HHH_b1_04518_af2_0001_0000400014_0000001_0_0001 (protein)
chain: SEKDLIEMSLEMIKAHALLHGNEEVQEIVEELERLLEEAKRKNDEELREEVAERAAELIERVLES
B6: il2ra_site2_2erj_normal_mot_HHH_b2_00494_000000216_0001_41_54_H_._HHH_b1_07802_af2_0001_0000300011_0000001_0 (protein)
chain: SSSSNEELRRLYELADEALRLITEGNPEEAEKVLEEARELAERLNSENAREVVEFLEELLESSSS
B7: il2ra_site2_2erj_sap_21_mot_HHH_b2_00938_af2_000000099_0001_43_55_H_._HHH_b1_03152_af2_0001_0000100003_0000001_0_0001 (protein)
chain: SSSSLHEAFEIAVEAAAKISRLHREGNDEEAKRVFEEARERLEELGTENAREHLEHLFKALSSSS
B8: il2ra_site2_3nfp_normal_mot_HHH_b1_00660_af2_000000090_0001_40_57_H_._HHH_b1_02730_0001_0001000022_0000001_0 (protein)
chain: SSSSSDEEVRELLEQLRELIEKNDEEEFERLSREITNLAYELNNFELFALVQELRARFISSSSSS
B9: il2ra_site2_3nfp_normal_mot_HHH_b2_04451_000000238_0001_21_37_H_._HHH_b2_04195_af2_0001_0000200011_0000001_0 (protein)
chain: SSSSSEEEEVRELLEQARELLERGDPYEALELLAEASEIAAKLNNEELARLILELFEKVQKSSSS
B10: il2ra_site2_3nfp_normal_mot_HHH_b2_08209_000000146_0001_1_18_H_._HHH_b1_00160_0001_0000200018_0000001_0 (protein)
chain: SSSSSTEEERERVEELLEEAKEITDPEERKELLAEATQIAYEANDFELFALVADVVFELLSSSSS
B11: il2ra_site2_3nfp_sap_19_mot_HHH_b1_06699_000000048_0001_23_40_H_._ems_3hC_59_0001_0000100006_0000001_0_0001_af2pred_0001_af2pred (protein)
chain: SSSSSDAAEEAEELAEEARHVEDPEERERILRKAAELAYRARDHEVFAEIHLVIEELERSSSSSS
B12: il2ra_site1_3nfp_normal_mot_HHH_b2_08102_af2_000000255_0001_38_50_H_._HHH_b2_05157_0001_0000400017_0000001_0_af2pred_0001_af2pred (protein)
chain: SSSSDHLAREYTEWAKRRIRELLERGDEEAARRLLEKAKRSLEIAGDEEAVEELEKLYEELSSSS
B13: il2ra_site1_2b5i_normal_mot_HHH_b2_01040_af2_000000143_0001_42_56_H_._HHH_b1_04969_af2_0002_0000100009_0000001_0 (protein)
chain: SSSSSDEAEEAAREALELLRELLRVDEEEIKELLEEAHEKLEKLNDEALLKRVERLLRLLSSSSS
B14: il2ra_site1_3nfp_sap_13_mot_HHH_b1_04931_000000291_0001_38_56_H_._HHH_b2_07276_0001_0000200010_0000001_0_0001 (protein)
chain: SSSSSDYEELERLFREIFELAKKGDHEEARRLIEELEELAHEANNEFMEQAVKQLKKTVNSSSSS
B15: il2ra_site2_3nfp_normal_mot_HHH_b2_00232_000000252_0001_23_39_H_._HHH_b2_01857_0001_0000200024_0000001_0_1_af2pred_0001_af2pred (protein)
chain: SSSSSDEEEEKVEELLEEAEHIEDEEELEDILALAFLIAFEAEDPELLRLVREVSAELLQSSSSS
B16: il2ra_site2_2erj_sap_21_mot_39ed66e5fba071e4f274ea7f2cf018e6_0001_000000286_0001_17_31_H_._HHH_b1_00857_0001_0000200006_0000001_0_0001_af2pred_0001_af2pred (protein)
chain: SSSSEEREKAKELAARALQLRERGNPEEAEELLREAEEIAREGGDEELLQLIQAALRLIELSSSS
B17: il2ra_site1_3nfp_normal_mot_HHH_b1_02721_af2_000000134_0001_39_56_H_._HHH_b2_00677_af2_0001_0000100009_0000001_0 (protein)
chain: SSSSSDTEEAFQLDRELLEALRKGDEELIEELLRELEELAKELNDELAERLVEQFKELLKSSSSS
B18: il2ra_site2_2erj_sap_26_mot_HHH_b2_08005_af2_000000017_0001_39_52_H_._5f42aca8a0c299d7b7d7982f3e471efe_0001_0001_0000400050_0000001_0_0001 (protein)
chain: SSSSDLEEEVERIEKEAEELYKNGNPEEALRLLSELFDELYQLGDHELAARVIKLVAELARSSSS

A selection follows. The true hit rate is not given. Unmarked numbers belong to inactive results.

il2ra, P01589, sequence (P01589 whole entry): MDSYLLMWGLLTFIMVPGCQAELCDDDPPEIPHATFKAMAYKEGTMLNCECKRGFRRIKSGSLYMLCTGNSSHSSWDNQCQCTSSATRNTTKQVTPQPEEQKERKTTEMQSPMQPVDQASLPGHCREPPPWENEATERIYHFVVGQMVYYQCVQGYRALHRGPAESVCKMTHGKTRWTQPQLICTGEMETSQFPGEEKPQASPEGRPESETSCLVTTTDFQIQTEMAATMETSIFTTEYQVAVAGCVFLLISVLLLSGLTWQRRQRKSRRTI

This assay addresses il2ra, P01589. Kind of assay: yeast display titration.
For B1, the “apparent Kd” value is “no binding seen”.
Consider B2, for which the “apparent Kd” value was “no binding seen”.
Consider B3, for which the “apparent Kd” value is “no binding seen”.
With B4, the “apparent Kd” value was “no binding seen”.
Take B5: the “apparent Kd” value was “no binding seen”.
Then B6, with “no binding seen”.
For the molecule B7, the “apparent Kd” value is “no binding seen”.
Consider B8, for which the “apparent Kd” value is “no binding seen”.
In the case of B9, the “apparent Kd” value was “no binding seen”.
B10: the “apparent Kd” value was “no binding seen”.
B11: the “apparent Kd” value is “no binding seen”.
Regarding B12, the “apparent Kd” value was “no binding seen”.
As to B13, the “apparent Kd” value is “no binding seen”.
Then B14, with “no binding seen”; and B15, with “no binding seen”; and B16, with “no binding seen”.
For B17 the value was greater than 802 nM.
For the molecule B18, the “apparent Kd” value is “no binding seen”.

As a reminder, the apparent Kd is the concentration giving half-maximal binding under the conditions of the assay.
